# PubChem BioAssay
# Activity calls are given as the source filed them.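 The calls were made as follows, unless noted: active = NADPH fluorescence slope more negative than the mean of all samples by about 3 SD, 99.7% confidence; inactive = the rest.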
# Key:
# [1] = inhibitors of TNFa-induced NFkB p65 translocation, primary screen, imaging, HUVEC, MLSMR starter and 10KST1 sets (AID 438;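 active = inhibition above 20% together with a positive visual image hit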;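 also: compound added about 3h40 before a 20 min TNFalpha stimulation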;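 as to inhibition: signal is the nuclear over cytoplasmic p65 intensity ratio per well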); conditions: HUVEC TNFa-induced p65 nuclear translocation; cell count: measured here: nuclei count (cytotoxicity indicator), at 2.08 µM unless noted; inhibition: at 2 µM, stronger effect = higher value unless noted
# [2] = endothelial E-selectin expression blockers – imaging, HUVEC, immunofluorescence, MLSMR starter and 10KST1 sets, primary screen (AID 487;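 active = visually confirmed hit in the image check and inhibition above 20%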;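 as to inhibition: signal is fraction of cell area covered by stained E-selectin grains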;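 as to nuclei count: 100% = median nuclei count of all wells on the same plate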); conditions: HUVEC TNFalpha-induced E-selectin immunofluorescence imaging, at 2 µM; inhibition: stronger effect = higher value; nuclei count: measured here: cell number, toxicity
# [3] = Primary imaging screen for DUSP6 inhibitors that restore phospho-Erk in transfected HeLa cells, chemical complementation (AID 609;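 active = compounds giving at least 50% inhibition in the cell-based MKP-3 phosphatase rescue imaging test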;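 as to inhibition: phospho-Erk level distribution per well compared with pooled transfected vehicle control wells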); conditions: HeLa MKP-3 transfected, phospho-Erk imaging KS statistic, at 10 µM
# [4] = target: Dual specificity protein phosphatase 6 (Homo sapiens) (UniProt Q16828); assay: as above; conditions: HeLa MKP-3 transfected, phospho-Erk imaging KS statistic, at 10 µM, stronger effect = higher value
# Dual specificity protein phosphatase 6 (Homo sapiens), sequence (Q16828 whole entry, looked up): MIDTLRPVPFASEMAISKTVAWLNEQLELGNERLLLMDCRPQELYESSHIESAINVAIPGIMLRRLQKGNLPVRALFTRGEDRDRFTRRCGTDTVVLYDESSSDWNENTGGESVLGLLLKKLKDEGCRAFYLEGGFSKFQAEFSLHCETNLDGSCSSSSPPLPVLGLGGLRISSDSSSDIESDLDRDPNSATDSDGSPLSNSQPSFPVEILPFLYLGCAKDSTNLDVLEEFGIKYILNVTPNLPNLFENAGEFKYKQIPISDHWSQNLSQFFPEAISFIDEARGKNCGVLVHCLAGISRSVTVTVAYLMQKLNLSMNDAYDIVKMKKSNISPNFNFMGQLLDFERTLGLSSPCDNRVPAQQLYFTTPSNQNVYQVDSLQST
# [5] = target: Voltage-gated potassium channel subunit beta-2 (Rattus norvegicus) (UniProt P62483); assay: inhibitors of rat Kvbeta2 reductase activity – biochemical, NADPH fluorescence, primary screen (AID 622;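 active = fluorescence slope higher than the sample average by over 3 SD, cut at about -0.22 in these data, passing the limit was not always enough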;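 also: slope of raw intensity against log time taken from 70 to 1610 s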); conditions: recombinant KvBeta, 4-cyanobenzaldehyde reduction, at 10 µM, stronger effect = higher value
# Voltage-gated potassium channel subunit beta-2 (Rattus norvegicus), sequence (P62483 whole entry, looked up): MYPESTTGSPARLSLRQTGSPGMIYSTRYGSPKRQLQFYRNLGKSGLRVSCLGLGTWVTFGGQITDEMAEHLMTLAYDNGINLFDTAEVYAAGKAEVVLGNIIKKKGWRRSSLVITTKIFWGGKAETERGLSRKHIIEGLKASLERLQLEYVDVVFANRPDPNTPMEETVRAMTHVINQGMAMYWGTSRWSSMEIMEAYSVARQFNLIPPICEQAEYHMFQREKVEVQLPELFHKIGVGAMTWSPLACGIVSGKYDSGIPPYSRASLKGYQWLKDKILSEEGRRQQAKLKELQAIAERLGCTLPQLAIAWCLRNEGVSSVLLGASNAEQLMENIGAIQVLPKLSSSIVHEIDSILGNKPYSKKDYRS
# [6] = target: Voltage-gated potassium channel subunit beta-2 (Rattus norvegicus) (UniProt P62483); assay: enhancers of rat Kvbeta2 NADPH turnover – biochemical, NADPH fluorescence, primary screen (AID 623); conditions: Recombinant KvBeta, NADPH fluorescence decrease slope, 10 min; at 10 µM; stronger effect = lower value;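 also: fluorescence intensity change per second fitted from 20 to 320 s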
# [7] = target: Alpha-2C adrenergic receptor (Homo sapiens) (UniProt P18825); assay: compounds altering alpha2C-coupled GIRK flux – cell-based, HEK293 alpha2C/GIRK1/2, thallium flux, primary screen (AID 624;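 active = fluorescence slope after compound addition differing from the mean of all screened samples at 99.7% confidence, in either direction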;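 also: slope of fluorescence ratio to pre-addition baseline per second over 15 to 24 s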); conditions: thallium flux BTC fluorescence, at 10 µM, actives lie on both sides
# Alpha-2C adrenergic receptor (Homo sapiens), sequence (P18825 whole entry, looked up): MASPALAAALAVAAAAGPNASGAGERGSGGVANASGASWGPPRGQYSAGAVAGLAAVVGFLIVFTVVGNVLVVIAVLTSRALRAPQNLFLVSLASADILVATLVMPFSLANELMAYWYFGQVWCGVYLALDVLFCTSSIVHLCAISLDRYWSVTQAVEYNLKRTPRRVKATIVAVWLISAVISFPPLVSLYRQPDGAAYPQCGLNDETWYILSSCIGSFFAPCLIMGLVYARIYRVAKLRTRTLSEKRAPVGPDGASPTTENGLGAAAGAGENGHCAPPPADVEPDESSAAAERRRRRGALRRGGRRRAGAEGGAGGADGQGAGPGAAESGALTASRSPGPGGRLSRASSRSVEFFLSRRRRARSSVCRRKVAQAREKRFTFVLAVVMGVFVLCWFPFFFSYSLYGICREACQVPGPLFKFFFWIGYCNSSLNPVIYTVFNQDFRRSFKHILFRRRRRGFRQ
# [8] = inhibitors of larval lipid processing in zebrafish, primary screen, whole organism, PED6 fluorescence, gall bladder and intestine (AID 686;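 active = a full or partial loss of lipid-probe fluorescence in the fish gall bladder, intestine or both, judged by eye; inactive = no fluorescence loss, or compound toxic to the fish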;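 also: larvae 5 to 7 days old with five fish per well; signal comes from phospholipase A2 cleavage of quenched PED6 carried via bile; overnight exposure to compound and PED6 before scoring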); conditions: Zebrafish larvae PED6 lipid processing, fluorescence scoring
# [9] = loss of swimming-algae plug formation – whole organism, Chlamydomonas reinhardtii, WT vs cilia-less mutant, absorbance, 96-well, primary screen (AID 463189;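 active = inhibition at or above 50% relative to wild type and mutant plate controls; inactive = inhibition below 50%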;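 also: 0% = wild type cc124 cells in DMSO and 100% = ciliumless bld1 mutant cells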); conditions: Chlamydomonas reinhardtii gravitaxis, OD600 absorbance, 2 days; at 10 µM; stronger effect = higher value
# [10] = target: Muscarinic acetylcholine receptor M4 (Homo sapiens) (UniProt P08173); assay: M4-linked GIRK flux change, two-sided – cell-based, HEK293 M4/GIRK, thallium flux, BTC-AM, M4 allosteric agonist project, primary screen (AID 625;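 active = fluorescence slope after compound addition differing from the mean of all tested samples at 99.7% confidence, mostly higher but some lower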;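 also: thallium influx through GIRK channels coupled to M4 in HEK293 cells with BTC-AM dye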); conditions: at 10 µM, actives lie on both sides
# Muscarinic acetylcholine receptor M4 (Homo sapiens), sequence (P08173 whole entry, looked up): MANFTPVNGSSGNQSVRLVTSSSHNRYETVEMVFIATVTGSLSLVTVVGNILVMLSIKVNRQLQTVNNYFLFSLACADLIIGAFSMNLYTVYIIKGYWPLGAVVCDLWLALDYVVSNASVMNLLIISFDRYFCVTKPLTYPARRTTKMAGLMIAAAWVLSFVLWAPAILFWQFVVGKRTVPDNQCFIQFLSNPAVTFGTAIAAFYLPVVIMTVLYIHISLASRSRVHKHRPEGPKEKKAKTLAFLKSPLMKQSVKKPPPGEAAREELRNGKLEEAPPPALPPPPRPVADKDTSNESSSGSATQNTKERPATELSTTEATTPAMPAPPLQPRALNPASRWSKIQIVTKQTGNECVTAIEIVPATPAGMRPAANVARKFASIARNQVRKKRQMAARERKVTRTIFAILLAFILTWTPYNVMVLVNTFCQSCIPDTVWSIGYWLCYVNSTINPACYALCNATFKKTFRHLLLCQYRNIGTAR
# [11] = reduction of polyQ htt aggregates in cells – imaging, exon1htt(103Q)mCFP cells, high-content imaging, primary screen (AID 483;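 active = visual image review flags a hit and inhibition of aggregation exceeds 20%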;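 also: compound exposure lasted 3 days before fixation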;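 as to nuclei count: percent of the per-plate median nuclei count of sample wells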); conditions: exon1htt(103Q)mCFP cell line, aggregate imaging, at 2 µM; inhibition of aggregation: stronger effect = higher value; nuclei count: measured here: cell count, toxicity
# [12] = blockers of RIG-like receptor reporter activation – cell-based, Sendai virus stimulus, luciferase, 10K MLSCN set, TLR/RLR signaling modifier project, primary screen (AID 602276;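 active = inhibition at or above 50% at 10 µM; inactive = inhibition below 50%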;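 also: firefly luciferase from ISG56 promoter only with Renilla not read in this screen; 0% = Sendai virus plus DMSO and 100% = medium plus DMSO without virus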); conditions: HEK293 RL24 IRF3 luciferase reporter, at 10 µM, stronger effect = higher value
# [13] = TLR3 IRF3 reporter activation blockers – cell-based, poly I:C stimulus, luciferase, 10K MLSCN set, primary screen (AID 602277;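 active = inhibition of the reporter signal at or above 50%; inactive = inhibition below 50%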); conditions: HEK293-TLR3 RL24 IRF3 luciferase reporter, at 10 µM, stronger effect = higher value
# [14] = measured here: cell density z-score
# [15] = measured here: nuclear c-Myc green intensity z-score
# [16] = measured here: nuclear pErk red intensity z-score, stronger effect = higher value
Compound,cell count [1],inhibition [1],inhibition [2],nuclei count [2] [%],"z-score [3, 14]","z-score [3, 15]","z-score [3, 16]",inhibition [4],fluorescence slope [5],NADPH fluorescence slope [6],slope [7],outcome [8],inhibition [9],fluorescence slope [10],inhibition of aggregation [11],nuclei count [11] [%],inhibition [12],inhibition [13]
COCCOC(=O)c1c(N)n(Cc2ccco2)c2nc3ccccc3nc12,431,-13% (inactive),-107% (inactive),162,0.196,-0.0973,1.79,0.671% (inactive),-0.0308 (inactive),-7.2e-06 (inactive),0.00535 (inactive),inactive,15% (inactive),–,–,–,–,–
CC(=NCCO)c1c(O)n(C)c(=O)n(C)c1=O,608,-15.1% (inactive),-3.1% (inactive),90.8,2.05,-1.46,-1.21,31% (inactive),-0.432 (inactive),-4.7e-06 (inactive),0.00689 (inactive),inactive,-8.68% (inactive),–,–,–,–,–
CCCCn1c(O)c(C=NCCN2CCCCC2)c(=O)[nH]c1=O,430,0.6% (inactive),17.7% (inactive),87.8,0.907,-2.11,-0.0585,-4.7% (inactive),-0.489 (inactive),9.8e-06 (inactive),0.00621 (inactive),inactive,3.56% (inactive),–,–,–,–,–
CC1(C)NCCN2C(=O)CSC21 (stereo unspecified),652,-12.6% (inactive),-216% (inactive),158,0.771,0.411,0.0731,4.72% (inactive),-0.493 (inactive),-5.8e-05 (inactive),–,inactive,9.56% (inactive),0.00571 (inactive),–,–,–,–
CCCCc1nc2ccccc2c(=O)n1-c1ccccc1O,619,-3.2% (inactive),-6.5% (inactive),178,-0.399,0.344,1.46,-4.78% (inactive),-0.36 (inactive),5.8e-06 (inactive),0.00524 (inactive),inactive,2.52% (inactive),–,–,–,–,–
CCN(CC)c1ccc(N=Cc2c(O)n(-c3cc(OC)ccc3OC)c(=O)[nH]c2=O)cc1,462,2.1% (inactive),-25.3% (inactive),172,-0.53,0.14,0.193,16.8% (inactive),-0.37 (inactive),-5.8e-05 (inactive),0.00328 (inactive),inactive,34.9% (inactive),–,–,–,–,–
CCOc1ccc(-n2c(O)c(C=Nc3ccc(N(CC)CC)cc3)c(=O)[nH]c2=O)cc1,366,-4.7% (inactive),-63.9% (inactive),138,0.258,-1.14,0.567,14% (inactive),-0.361 (inactive),-0.000118 (inactive),-0.0068 (active),inactive,-4.04% (inactive),–,–,–,–,–
CCN(CC)CCCNC(=O)c1c(O)c2ccccc2n(Cc2ccccc2)c1=O,520,-4.8% (inactive),-10.6% (inactive),98.5,3.05,0.407,-1.44,15.8% (inactive),-0.425 (inactive),-6.7e-06 (inactive),0.00401 (inactive),inactive,-10.8% (inactive),–,–,–,–,–
CC1(c2ccccc2)NCCN2C(=O)CSC21 (stereo unspecified),632,2.3% (inactive),32.4% (inactive),147,1.05,-0.953,-0.166,1.12% (inactive),-0.477 (inactive),-6.1e-05 (inactive),–,inactive,8.43% (inactive),0.00532 (inactive),–,–,–,–
Nc1c(C(=O)NCc2ccco2)c2nc3ccccc3nc2n1Cc1ccc(F)cc1,678,12.5% (inactive),-9% (inactive),108,0.15,1.06,-0.878,-7.67% (inactive),-0.236 (inactive),-1e-05 (inactive),–,inactive,34.8% (inactive),0.00698 (inactive),–,–,–,–
CCCN(CC#CCO)CCC,701,11.7% (inactive),-121% (inactive),162,0.317,1.4,0.749,-11.4% (inactive),-0.448 (inactive),-4.9e-05 (inactive),–,inactive,-2.44% (inactive),0.00435 (inactive),–,–,–,–
Cc1nn(Cc2ccccc2Cl)c(Cl)c1C(=O)OCC(=O)NCc1ccco1,459,-14% (inactive),-20.7% (inactive),112,–,–,–,–,-0.605 (inactive),-1.7e-05 (inactive),0.00264 (inactive),–,–,–,3.2% (inactive),105,5.25% (inactive),-0.539% (inactive)
CCn1c(O)c(C(=O)CC2NCCc3ccccc32)c(=O)n(CC)c1=S (stereo unspecified),494,-7.2% (inactive),-84.9% (inactive),120,-1.06,-1.07,1.31,3.97% (inactive),-0.399 (inactive),-1.1e-05 (inactive),–,inactive,-9.64% (inactive),0.00707 (inactive),–,–,–,–
CC1CN=C(Nc2ccc(N(C)C)cc2)S1 (stereo unspecified),666,0.8% (inactive),-22.4% (inactive),136,-0.332,0.426,-0.395,3.49% (inactive),-0.464 (inactive),-5.1e-05 (inactive),–,inactive,9.45% (inactive),0.00379 (inactive),–,–,–,–
C=CCOC(=O)C1=C(C)OC(N)=C(C#N)[C@@]12C(=O)N(CC(N)=O)c1ccccc12,473,-1.4% (inactive),-499% (inactive),193,0.623,-0.273,0.824,2.71% (inactive),-0.441 (inactive),-5.7e-05 (inactive),–,inactive,1.7% (inactive),0.00506 (inactive),–,–,–,–
CCCCNC(=O)Nc1ccc(C(O)(C(=O)OC)C(F)(F)F)cc1 (stereo unspecified),632,-8.8% (inactive),7.1% (inactive),154,0.744,-1.2,0.72,18.4% (inactive),-0.482 (inactive),-4.8e-05 (inactive),–,inactive,8.19% (inactive),0.00513 (inactive),–,–,–,–
CCCC12CN3CN(C1)CC(CCC)(C3)C2O (stereo unspecified),527,5.6% (inactive),-164% (inactive),146,0.514,1.99,-1.5,7.42% (inactive),-0.474 (inactive),-0.000119 (inactive),–,inactive,-2.85% (inactive),0.00532 (inactive),–,–,–,–
OC1(c2ccc(F)cc2)CCNC1 (stereo unspecified),391,-8% (inactive),-146% (inactive),147,-0.692,-1.09,1.31,1.48% (inactive),-0.468 (inactive),-0.000119 (inactive),–,inactive,16.5% (inactive),0.00482 (inactive),–,–,–,–
COc1ccc(C(=O)CC2C(=O)N(C)C(=O)N(C)C2=O)cc1,726,14.4% (inactive),-27.9% (inactive),135,0.66,0.621,-1.11,-3.95% (inactive),-0.453 (inactive),-4.3e-05 (inactive),–,inactive,0.215% (inactive),0.00539 (inactive),–,–,–,–
CNC(=O)N(C)c1nnc(C(C)(C)C)s1,642,-6.4% (inactive),-26% (inactive),73.8,-3.07,0.0042,-1.4,11.9% (inactive),-0.502 (inactive),-9.9e-05 (inactive),–,inactive,119% (active),0.00657 (inactive),–,–,–,–
COc1ccccc1-n1c(O)c(C=NCCCn2ccnc2)c(=O)[nH]c1=O,752,3.4% (inactive),-23.3% (inactive),150,-0.173,-0.884,0.0227,7.83% (inactive),-0.426 (inactive),-4.1e-05 (inactive),–,inactive,5.72% (inactive),0.00527 (inactive),–,–,–,–
COC(=O)C(c1ccccc1)N1CCCCCC1 (stereo unspecified),730,0.3% (inactive),20.3% (inactive),165,-0.512,1.36,1.38,-11.4% (inactive),-0.406 (inactive),-3.5e-05 (inactive),–,inactive,-6.36% (inactive),0.0047 (inactive),–,–,–,–
NCC1(c2ccc3c(c2)OCCO3)CCCC1,634,8.6% (inactive),-19.9% (inactive),120,-0.692,-0.463,0.187,-13.3% (inactive),-0.453 (inactive),-2.2e-05 (inactive),–,inactive,-6.44% (inactive),0.0056 (inactive),–,–,–,–
COC(=O)C(O)(c1ccc(NC(=O)c2ccco2)c(OC)c1)C(F)(F)F (stereo unspecified),569,3.2% (inactive),1% (inactive),152,-0.555,0.637,1.11,-3.97% (inactive),-0.43 (inactive),-5.3e-05 (inactive),–,inactive,0.634% (inactive),0.00513 (inactive),–,–,–,–
O=C(CN1CCN(CCO)CC1)Nc1ccc(Cl)cc1C(=O)c1ccccc1,431,-4% (inactive),-88.6% (inactive),154,0.92,-0.897,0.82,11.9% (inactive),-0.465 (inactive),-0.000121 (inactive),–,inactive,12% (inactive),0.00435 (inactive),–,–,–,–
CN1CCc2c(c(N3CCCCC3)nc3n[nH]c(N)c23)C1,496,-17.1% (inactive),-154% (inactive),127,1.06,-1.56,0.455,21.4% (inactive),-0.463 (inactive),-8.3e-05 (inactive),–,inactive,-3.54% (inactive),0.00409 (inactive),–,–,–,–
